Assay results taken from PubChem BioAssay (EPA / NIEHS).
Inconclusive results are not listed. Activity calls are given as the source filed them. The calls were made as follows: active = hit-call score of the fitted dose curve at least 0.9, where 1 is the maximum; inconclusive = response in the unintended direction; inactive = score below 0.9.

These molecules were tested against Estrogen receptor (Homo sapiens) (UniProt P03372) (assay: OT_ER_ERaERa_1440: Odyssey Thera (OT) 24-hour HEK293T Protein-Complementation Assay for Estrogen Receptor-alpha/-alpha Homodimer (AID 2283349);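 also: hits raise fluorescence above DMSO for agonists and antagonists alike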).
Chain of Estrogen receptor (Homo sapiens) (P03372 whole entry, looked up, the tested form may be a part): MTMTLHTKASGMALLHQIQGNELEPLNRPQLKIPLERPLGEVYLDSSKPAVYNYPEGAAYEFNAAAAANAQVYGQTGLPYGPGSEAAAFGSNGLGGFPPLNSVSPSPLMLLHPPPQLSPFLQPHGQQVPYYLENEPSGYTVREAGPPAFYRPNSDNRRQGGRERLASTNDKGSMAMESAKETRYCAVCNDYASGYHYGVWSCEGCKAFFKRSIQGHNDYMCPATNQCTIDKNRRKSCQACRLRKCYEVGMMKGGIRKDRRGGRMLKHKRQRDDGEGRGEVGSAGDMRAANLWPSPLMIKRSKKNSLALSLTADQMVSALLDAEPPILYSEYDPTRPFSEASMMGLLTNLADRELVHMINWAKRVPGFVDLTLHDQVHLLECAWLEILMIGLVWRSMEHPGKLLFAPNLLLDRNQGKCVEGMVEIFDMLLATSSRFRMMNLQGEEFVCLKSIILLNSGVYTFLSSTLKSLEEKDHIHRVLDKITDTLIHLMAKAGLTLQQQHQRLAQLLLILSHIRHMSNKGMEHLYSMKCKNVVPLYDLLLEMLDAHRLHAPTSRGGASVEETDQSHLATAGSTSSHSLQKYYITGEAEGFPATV
In short: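 Stably transfected HEK293T; ERα LBD homodimer PCA. 24 h dosing, fluorescence intensity read, gain-of-signal vs DMSO.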
Cc1ccc2oc(CN(Cc3ccccc3)C(=O)Nc3c(F)cc(F)cc3F)c(-c3ccc(Cl)cc3)c2c1 was tested, and the outcome was “inactive”.
For OCCO, the outcome was “inactive”.
O=C=NCCCCCCN=C=O was tested, and the outcome was “inactive”.
With Cc1cccc2ccccc12 the outcome was “inactive”.
With O=C(O)Cn1c(=O)n(Cc2ccc(Br)cc2F)c(=O)c2ccc(Cl)cc21 the outcome was “inactive”.
CC1=CC(=O)/C(=C(/C)O)C(=O)O1 was tested, and the outcome was “inactive”.
For COCC(C)OCC(C)OCC(C)O (stereo not drawn), the outcome was “inactive”.
Cc1occc1C(=O)Nc1ccc(C(=O)N2CCC(F)(F)/C(=C\C(=O)N3CCC(N4CCCCC4)CC3)c3ccccc32)cc1 was tested, and the outcome was “inactive”.
For CCCCCCCCCCCCO, the outcome was “inactive”.
For Cc1ccc(C(C)C)cc1, the outcome was “inactive”.
With O=C1c2ccccc2C(=O)N1CCc1noc(-c2ccc(CN3CCCCCC3)s2)n1 the outcome was “inactive”.
O=C(OCCCCCCOC(=O)c1ccccc1)c1ccccc1 was tested, and the outcome was “inactive”.
COc1ccc2cc(S(=O)(=O)N[C@H](CC(=O)N[C@H](Cc3ccc(CN4[C@H](C)CCC[C@@H]4C)cc3)C(=O)N(C)C(C)C)c3ccc4c(c3)OCO4)ccc2c1 was tested, and the outcome was “inactive”.
COc1cc(C(=O)NC2CCN(C)CC2)ccc1Nc1ncc2c(n1)N(C1CCCC1)CC(F)(F)C(=O)N2C was tested, and the AC50 was 2.24 µM (active).
With CC(C)(C)c1csc(-c2cc3cc(OCc4ccccc4CC(=O)O)ccc3o2)n1 the outcome was “inactive”.
For c1ccc(C[n+]2cccc3ccccc32)cc1, the outcome was “inactive”.
In the case of Cc1cc2c(cc1C(F)(F)F)N(C(=O)Nc1ccc(Oc3cccnc3C)nc1)CC2, the outcome is reported as “inactive”.
In the case of O=c1ccc2ccccc2o1, the outcome is reported as “inactive”.
In the case of O=CCCCC=O, the outcome is reported as “inactive”.
In the case of CCCC(=O)OCCC(C)C, the outcome is reported as “inactive”.
In the case of OC12N=C(c3ccccc3)SC1Cc1cc(Cl)ccc12 (stereo not drawn), the outcome is reported as “inactive”.
For O=C(O)c1ccccc1-n1cc(C(=O)O)c(=O)c2cc(Nc3c(F)cc(F)cc3Cl)c(Cl)cc21, the outcome was “inactive”.
With COc1cccc([C@H](O)C2CCN(CCc3ccc(F)cc3)CC2)c1OC the outcome was “inactive”.

Each molecule was assayed against Estrogen receptor (Homo sapiens) (UniProt P03372) (assay: OT_ER_ERaERa_0480: Odyssey Thera (OT) 8-hour HEK293T Protein-Complementation Assay for Estrogen Receptor-alpha/-alpha Homodimer (AID 2283351);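 also: rise in fluorescence from reassembled reporter fragments on ERα LBD homodimer in nucleus or whole cell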).
In short: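 Measures ERα LBD (aa 310-547) homodimer complementation in stably transfected HEK293T at 8 h post-dose, with fluorescence intensity quantified on a laser scanning cytometer relative to DMSO controls.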
For Cc1ccc2oc(CN(Cc3ccccc3)C(=O)Nc3c(F)cc(F)cc3F)c(-c3ccc(Cl)cc3)c2c1, the outcome was “inactive”.
With OCCO the outcome was “inactive”.
O=C=NCCCCCCN=C=O was tested, and the outcome was “inactive”.
In the case of Cc1cccc2ccccc12, the outcome is reported as “inactive”.
For O=C(O)Cn1c(=O)n(Cc2ccc(Br)cc2F)c(=O)c2ccc(Cl)cc21, the outcome was “inactive”.
CC1=CC(=O)/C(=C(/C)O)C(=O)O1 was tested, and the outcome was “inactive”.
In the case of COCC(C)OCC(C)OCC(C)O (stereo not drawn), the outcome is reported as “inactive”.
For Cc1occc1C(=O)Nc1ccc(C(=O)N2CCC(F)(F)/C(=C\C(=O)N3CCC(N4CCCCC4)CC3)c3ccccc32)cc1, the AC50 was 27.7 µM (active).
CCCCCCCCCCCCO was tested, and the outcome was “inactive”.
In the case of Cc1ccc(C(C)C)cc1, the outcome is reported as “inactive”.
For O=C1c2ccccc2C(=O)N1CCc1noc(-c2ccc(CN3CCCCCC3)s2)n1, the outcome was “inactive”.
In the case of O=C(OCCCCCCOC(=O)c1ccccc1)c1ccccc1, the outcome is reported as “inactive”.
COc1ccc2cc(S(=O)(=O)N[C@H](CC(=O)N[C@H](Cc3ccc(CN4[C@H](C)CCC[C@@H]4C)cc3)C(=O)N(C)C(C)C)c3ccc4c(c3)OCO4)ccc2c1 was tested, and the outcome was “inactive”.
For COc1cc(C(=O)NC2CCN(C)CC2)ccc1Nc1ncc2c(n1)N(C1CCCC1)CC(F)(F)C(=O)N2C, the outcome was “inactive”.
For CC(C)(C)c1csc(-c2cc3cc(OCc4ccccc4CC(=O)O)ccc3o2)n1, the outcome was “inactive”.
c1ccc(C[n+]2cccc3ccccc32)cc1 was tested, and the outcome was “inactive”.
With Cc1cc2c(cc1C(F)(F)F)N(C(=O)Nc1ccc(Oc3cccnc3C)nc1)CC2 the outcome was “inactive”.
In the case of O=c1ccc2ccccc2o1, the outcome is reported as “inactive”.
In the case of O=CCCCC=O, the outcome is reported as “inactive”.
For CCCC(=O)OCCC(C)C, the outcome was “inactive”.
For OC12N=C(c3ccccc3)SC1Cc1cc(Cl)ccc12 (stereo not drawn), the outcome was “inactive”.
For COc1cccc([C@H](O)C2CCN(CCc3ccc(F)cc3)CC2)c1OC, the outcome was “inactive”.

These molecules were tested against Estrogen receptor (Homo sapiens) + Estrogen receptor beta (Homo sapiens) (UniProt P03372+Q92731) (assay: OT_ER_ERaERb_0480: Odyssey Thera (OT) 8-hour HEK293T Protein-Complementation Assay for Estrogen Receptor-alpha/-beta Heterodimer (AID 2283352)).
Chain of Estrogen receptor (Homo sapiens) + Estrogen receptor beta (Homo sapiens) (P03372 whole entry, looked up): as the sequence (P03372 whole entry, looked up, the tested form may be a part) above
Chain of Estrogen receptor (Homo sapiens) + Estrogen receptor beta (Homo sapiens) (Q92731 whole entry, looked up): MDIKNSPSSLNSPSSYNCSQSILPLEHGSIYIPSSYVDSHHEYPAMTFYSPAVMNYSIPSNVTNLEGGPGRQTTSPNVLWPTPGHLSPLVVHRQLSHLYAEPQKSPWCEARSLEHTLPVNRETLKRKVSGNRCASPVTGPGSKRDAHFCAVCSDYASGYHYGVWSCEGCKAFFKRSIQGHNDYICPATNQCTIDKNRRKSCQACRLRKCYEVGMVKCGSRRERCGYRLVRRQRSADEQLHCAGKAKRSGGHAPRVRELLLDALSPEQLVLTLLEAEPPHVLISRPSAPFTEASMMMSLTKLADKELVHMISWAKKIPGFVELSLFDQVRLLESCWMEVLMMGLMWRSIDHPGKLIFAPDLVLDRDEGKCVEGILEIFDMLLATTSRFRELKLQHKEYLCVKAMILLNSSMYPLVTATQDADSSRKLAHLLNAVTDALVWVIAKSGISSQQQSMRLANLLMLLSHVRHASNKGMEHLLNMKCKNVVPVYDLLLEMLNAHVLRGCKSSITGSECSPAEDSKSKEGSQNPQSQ
In short: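 Compound added to HEK293T cells carrying split-reporter-tagged ER-alpha and ER-beta LBDs, incubated 8 hours, then imaged by laser scanning cytometer. Signal rise in nucleus, or nucleus and cytoplasm, over vehicle was fitted in the positive direction.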
Cc1ccc2oc(CN(Cc3ccccc3)C(=O)Nc3c(F)cc(F)cc3F)c(-c3ccc(Cl)cc3)c2c1 was tested, and the outcome was “inactive”.
O=C=NCCCCCCN=C=O was tested, and the outcome was “inactive”.
In the case of O=C(O)Cn1c(=O)n(Cc2ccc(Br)cc2F)c(=O)c2ccc(Cl)cc21, the outcome is reported as “inactive”.
With CC1=CC(=O)/C(=C(/C)O)C(=O)O1 the outcome was “inactive”.
For Cc1occc1C(=O)Nc1ccc(C(=O)N2CCC(F)(F)/C(=C\C(=O)N3CCC(N4CCCCC4)CC3)c3ccccc32)cc1, the AC50 was 26.9 µM (active).
With CCCCCCCCCCCCO the outcome was “inactive”.
COc1cc(C(=O)NC2CCN(C)CC2)ccc1Nc1ncc2c(n1)N(C1CCCC1)CC(F)(F)C(=O)N2C was tested, and the outcome was “inactive”.
CC(C)(C)c1csc(-c2cc3cc(OCc4ccccc4CC(=O)O)ccc3o2)n1 was tested, and the outcome was “inactive”.
In the case of c1ccc(C[n+]2cccc3ccccc32)cc1, the outcome is reported as “inactive”.
In the case of O=c1ccc2ccccc2o1, the outcome is reported as “inactive”.
With OC12N=C(c3ccccc3)SC1Cc1cc(Cl)ccc12 (stereo not drawn) the outcome was “inactive”.
O=C(O)c1ccccc1-n1cc(C(=O)O)c(=O)c2cc(Nc3c(F)cc(F)cc3Cl)c(Cl)cc21 was tested, and the outcome was “inactive”.
COc1cccc([C@H](O)C2CCN(CCc3ccc(F)cc3)CC2)c1OC was tested, and the outcome was “inactive”.

What follows are molecules tested against Androgen Receptor/SRC-1 Co-activator, AR (gene 367) (UniProt P10275) (assay: OT_AR_ARSRC1_0960: Odyssey Thera (OT) 16-hour HEK293T Protein-Complementation Assay for Androgen Receptor/SRC-1 Co-activator (AID 2283353);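 also: actives raise the signal above DMSO so potency reflects increased AR and SRC-1 complex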).
Chain of Androgen Receptor/SRC-1 Co-activator, AR (gene 367) (P10275 whole entry, looked up, the tested form may be a part): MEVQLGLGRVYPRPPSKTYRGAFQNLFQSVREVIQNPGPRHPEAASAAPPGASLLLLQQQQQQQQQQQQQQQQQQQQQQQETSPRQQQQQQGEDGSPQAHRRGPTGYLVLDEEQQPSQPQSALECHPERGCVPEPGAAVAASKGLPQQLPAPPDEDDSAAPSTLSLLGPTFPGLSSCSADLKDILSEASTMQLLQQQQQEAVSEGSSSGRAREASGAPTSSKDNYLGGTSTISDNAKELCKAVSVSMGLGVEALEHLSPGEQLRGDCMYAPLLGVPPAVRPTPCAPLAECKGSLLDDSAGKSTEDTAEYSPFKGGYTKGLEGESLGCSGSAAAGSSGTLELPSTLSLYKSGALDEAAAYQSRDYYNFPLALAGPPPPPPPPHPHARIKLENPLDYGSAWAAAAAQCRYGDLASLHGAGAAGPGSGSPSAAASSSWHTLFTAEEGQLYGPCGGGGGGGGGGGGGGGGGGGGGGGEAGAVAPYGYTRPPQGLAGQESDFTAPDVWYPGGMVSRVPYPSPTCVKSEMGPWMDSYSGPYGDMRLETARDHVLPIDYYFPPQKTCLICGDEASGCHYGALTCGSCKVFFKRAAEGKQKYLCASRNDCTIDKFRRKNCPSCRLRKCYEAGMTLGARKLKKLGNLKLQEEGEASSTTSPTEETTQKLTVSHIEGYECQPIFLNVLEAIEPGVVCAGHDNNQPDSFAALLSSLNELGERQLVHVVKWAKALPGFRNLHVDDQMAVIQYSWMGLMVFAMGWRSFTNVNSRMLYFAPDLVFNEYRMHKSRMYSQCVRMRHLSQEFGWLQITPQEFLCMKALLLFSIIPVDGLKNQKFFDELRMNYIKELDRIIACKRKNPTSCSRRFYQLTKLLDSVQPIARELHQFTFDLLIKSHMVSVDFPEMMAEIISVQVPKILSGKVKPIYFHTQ
In short: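 Sixteen-hour cell assay: Venus halves fused to AR and SRC-1 in HEK293T report binding. Images at 488/635 nm give an N/C ratio in the 488 nm channel over ≥400 cells, analysed as signal increase over DMSO.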
OCCO was tested, and the outcome was “inactive”.
In the case of CCCCCCCCCC(=O)O, the outcome is reported as “inactive”.
For O=C(O)Cn1c(=O)n(Cc2ccc(Br)cc2F)c(=O)c2ccc(Cl)cc21, the outcome was “inactive”.
CCCCOC(=O)c1ccc(O)cc1 was tested, and the outcome was “inactive”.
In the case of COCC(C)OCC(C)OCC(C)O (stereo not drawn), the outcome is reported as “inactive”.
With Cc1occc1C(=O)Nc1ccc(C(=O)N2CCC(F)(F)/C(=C\C(=O)N3CCC(N4CCCCC4)CC3)c3ccccc32)cc1 the AC50 was 32.3 µM (active).
With Oc1ccc2ccccc2c1 the outcome was “inactive”.
In the case of O=c1c(-c2ccc(O)cc2)coc2cc(O)cc(O)c12, the outcome is reported as “inactive”.
COc1cc(C(=O)NC2CCN(C)CC2)ccc1Nc1ncc2c(n1)N(C1CCCC1)CC(F)(F)C(=O)N2C was tested, and the AC50 was 25.9 µM (active).
In the case of CCCC(=O)OCCC(C)C, the outcome is reported as “inactive”.
